The list is not random: actives were taken first. Their share in the collection is about 3%.
p53null 32C tox – qHTS Screen for Compounds that Selectively Target Cancer Cells with p53 Mutations: Cytotoxicity of p53 Null Cells at the Permissive Temperature | 0.62% of 55,000 active | Potency, µM (top dose mostly 46.1 µM), usual class: cytotoxic | H1299-neo p53 null cells, ATP luminescence, 24 h, 32C | AID 903, 2007; note: nearly all actives have a fitted effect of over 55% in size
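AC50 values derive from Hill modelling of qHTS concentration-response data (up to 46 uM) in H1299-neo cells. Cells were treated 24 h at 32C following overnight attachment at 37C; viability was read as cellular ATP.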
SKOV3 invasion – Primary qHTS assay for Inhibitors of ovarian cancer metastasis using an organotypic tumor microenvironment (TME) model; SKOV3ip1-GFP adhesion/invasion on 3D omental model, fluorescence; Potency, µM (doses to about 45.8 µM), actives largely listed as inhibitors; 0.1% of 46,000 active; AID 1963576, 2024; note: nearly all actives have a fitted effect of over 65% in size
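Primary human omental fibroblast/mesothelial 3D culture pre-formed 48 h. SKOV3ip1-GFP cells added with compounds (0.36-46 umol/L), incubated 2 h RT/16 h 37 C, fixed; GFP cells quantified at 488/509 nm.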
p53null 39C kill – qHTS Screen for Compounds that Selectively Target Cancer Cells with p53 Mutations: Cytotoxicity of p53 Null Cells at the Nonpermissive Temperature | Potency, µM (titrated, usually from 46.1 µM), hits mostly cytotoxic | H1299 p53-null (neo) cells, 39C, ATPlite viability, 24 h | 0.97% of 55,000 active | AID 904, 2007; note: nearly all actives have a fitted effect of over 50% in size
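Cells seeded at 600/well, 37C overnight. Compound added (up to 46 uM), plates shifted to 39C for 24 hr. ATPlite added, luminescence read after 20 min at room temperature.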
S16 F2sN tox – Cell viability qHTS assay in S16 Pmp22-F2sN cells | S16 Pmp22-F2sN Schwann cells viability, CellTiter-Glo, 24 h | 0.48% of 43,000 active | Potency, µM (doses to about 57.5 µM), usual class: cytotoxic; note: nearly all actives have a fitted effect of over 65% in size
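Luminescence from CellTiter-Glo, read by CCD camera after a 15 min room-temperature incubation, served as the viability signal. Reporter Schwann cells (S16 Pmp22-F2sN) had been treated with pin-transferred compounds for 24 h at 37C.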
pS6 MEF inh – Acumen qHTS Assay for Inhibitors of the mTORC1 Signaling Pathway in MEF (Tsc2-/-, p53-/-) Cells: Sytravon; Potency, µM (top dose mostly 38.3 µM), hits mostly inhibitors; Tsc2-/- p53-/- MEF, phospho-rpS6 immunofluorescence/PI, 24 h; AID 493208, 2011; 0.78% of 44,000 active; note: nearly all actives have a fitted effect of over 50% in size
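Cell-based qHTS: Tsc2-/- p53-/- MEF, 24 h cpd, 37 °C; fix/perm, anti-phospho-S6 Alexa-488 + PI; Acumen 488 nm scan; pS6/PI ratio, % positive cells; rapamycin 7.5 nM = inhibition ref; PI count = viability.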
PMP22 txn – Cell-based coincidence reporter assay to measure PMP22 gene transcription in S16 Pmp22-F2sN cells - Primary screen; Potency, µM (titrated, usually from 57.5 µM), actives largely listed as inhibitors; AID 1508649, 2021; S16 Pmp22-F2sN Schwann cells (luciferase reporters placed in the Pmp22 gene), FLuc/NLuc coincidence luminescence, 24 h; 2% of 43,000 active; active = clear falling dose curves in both reporters; inconclusive = both reporters move, but less clearly or upward; inactive = either reporter flat; the % is the NLuc reporter signal
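Rat S16 Pmp22-F2sN cells, 500-1,000/well in phenol red-free DMEM + 10% FBS, compound-treated 24 h (37C, 5% CO2). Luminescence: FLuc read, Stop&Glo added, NLuc read.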
Each line names hits and unclear results; the compound was inactive in the other large screens. Unless noted, calls come from the whole dose curve; as a rule, active = well fitted curve in the direction sought with a large enough effect; inconclusive = small, poorly fitted or top-dose-only effect, or another doubt; inactive = no such curve, though single readings can be large; an effect the other way counts as inactive or inconclusive.

Cc1cccc(NS(=O)(=O)c2ccc3[nH]c4c(c3c2)CCCCCC4)c1	S16 F2sN tox inconclusive, pS6 MEF inh 13µM, PMP22 txn inconclusive
CC(C)c1onc(-c2c(Cl)cccc2Cl)c1COc1ccc(C=Cc2cccc(C(=O)O)c2)c(Cl)c1	none (no result: p53null 32C tox, p53null 39C kill, S16 F2sN tox, pS6 MEF inh, PMP22 txn)
CC(C)(C)OC(=O)N1CCC(c2c(C(=O)NCCN3CCC(Cc4ccccc4)CC3)cnn2-c2ccc(F)cc2)CC1	p53null 32C tox inconclusive, SKOV3 invasion inconclusive, p53null 39C kill 25µM, S16 F2sN tox inconclusive, pS6 MEF inh inconclusive, PMP22 txn inconclusive
COc1ccc2[nH]cc(CCNC(=O)Nc3ccccc3)c2c1	none
COc1ccc(CCN2CCC(CNC(=O)c3cnn(-c4ccccc4)c3C3CCN(C(=O)OC(C)(C)C)CC3)CC2)cc1	SKOV3 invasion inconclusive, S16 F2sN tox inconclusive, PMP22 txn inconclusive
Cc1ccc(CNC(=O)Cn2c(SCC(=O)Nc3ccc(F)cc3)nc3ccccc32)cc1	p53null 32C tox inconclusive, p53null 39C kill 13µM, S16 F2sN tox inconclusive, pS6 MEF inh inconclusive, PMP22 txn inconclusive
CCOc1ccc(C(=O)Nc2ccc(-n3nncc3-c3ccc(OC)cc3)cc2)cc1	none
O=C(Nc1nnc(SCC(=O)N2CCCc3ccccc32)s1)c1ccccc1	p53null 32C tox 7.9µM (no result: SKOV3 invasion, p53null 39C kill, S16 F2sN tox, pS6 MEF inh, PMP22 txn)
Fc1ccc(-n2ncc3c(N4CCC(Cc5ccccc5)CC4)ncnc32)cc1	none
COc1ccc(CCN2CCC(CNC(=O)c3cnn(-c4cccc(Cl)c4)c3C3CCN(C(=O)OC(C)(C)C)CC3)CC2)cc1	SKOV3 invasion inconclusive, p53null 39C kill 20µM, S16 F2sN tox inconclusive, pS6 MEF inh inconclusive, PMP22 txn inconclusive
CCn1cc(-c2ccnc3[nH]c(-c4cccc(CN(C)C)c4)cc23)c(-c2ccc(NC(=O)N(C)C)cc2)n1	none (no result: p53null 32C tox, p53null 39C kill, S16 F2sN tox, pS6 MEF inh, PMP22 txn)
CC1CCn2c(nc3cc(C(=O)NCCc4ccccc4)ccc32)C1 (stereo not given)	p53null 32C tox 13µM, p53null 39C kill 25µM
O=S(=O)(c1cccc(C(F)(F)F)c1)n1c(/C=C/c2ccccc2)nc2ccccc21	p53null 32C tox 15.8µM, p53null 39C kill inconclusive, S16 F2sN tox inconclusive, PMP22 txn inconclusive
Cc1cccc(C)c1OCC(=O)Nc1c(C(=O)c2ccccc2)oc2ccccc12	SKOV3 invasion 10µM
COc1ccc(-c2oc3c(CC=C(C)C)c(O)cc(O)c3c(=O)c2O)cc1	none (no result: p53null 32C tox, p53null 39C kill, S16 F2sN tox, pS6 MEF inh, PMP22 txn)
Cc1ccc(-n2nc3c(N4CCCC(C(=O)NCCc5ccccc5)C4)nnc(C)c3c2C)cc1 (stereo not given)	SKOV3 invasion inconclusive, S16 F2sN tox inconclusive, PMP22 txn inconclusive
Cc1ccc(Cl)cc1NC(=O)C1CCN(c2nnc(C)c3c(C)n(-c4ccccc4)nc23)CC1	p53null 32C tox inconclusive, p53null 39C kill 13µM, PMP22 txn inconclusive
Cc1ccc(CCNC(=O)c2c(C)oc3ncn(CC(C)C)c(=O)c23)cc1	PMP22 txn inconclusive
COc1cccc(NC(=O)c2oc3ccccc3c2NC(=O)c2ccc(OC(C)C)cc2)c1	p53null 32C tox 15.8µM, p53null 39C kill 12.6µM
Cc1cc(C)c2c(N)c(C(=O)Nc3ncc(C)s3)sc2n1	p53null 32C tox 0.89µM, p53null 39C kill 1µM (no result: SKOV3 invasion, S16 F2sN tox, pS6 MEF inh, PMP22 txn)
CCCCOC(=O)c1cccc(NC(=O)c2cc3ccccc3o2)c1	p53null 32C tox 10µM, p53null 39C kill 13µM, PMP22 txn inconclusive
CCOc1cc(CNc2ccc(O)cc2)cc(Cl)c1OCc1ccccc1	p53null 39C kill inconclusive, S16 F2sN tox 8.9µM, pS6 MEF inh inconclusive, PMP22 txn inconclusive
COc1cc(/C=C(\C#N)c2nc3ccc(C)cc3[nH]2)ccc1OC(C)C	none
Clc1ccc2c(N3CCN(CCCN4CCN(c5ccnc6cc(Cl)ccc56)CC4)CC3)ccnc2c1	none (no result: p53null 32C tox, p53null 39C kill, S16 F2sN tox, pS6 MEF inh, PMP22 txn)
Clc1cccc(-n2ncc3c(N4CCCCCC4)ncnc32)c1	p53null 32C tox inconclusive
COc1ccc(C(=O)c2oc3ccccc3c2NC(=O)c2ccc(F)cc2)cc1	none
COc1ccc(CNC(=O)Cn2c(=O)nc(-c3ccccc3F)c3cc(Cl)ccc32)cc1	SKOV3 invasion 11µM, PMP22 txn inconclusive
O=C(N[C@@H](c1ccccc1)[C@@H]1CCCCN1)c1cccc(C(F)(F)F)c1Cl	none (no result: p53null 32C tox, p53null 39C kill, S16 F2sN tox, pS6 MEF inh, PMP22 txn)
Fc1ccc(Nc2nc3nonc3nc2Nc2cccc(C(F)(F)F)c2)cc1	p53null 32C tox inconclusive, p53null 39C kill 5.6µM, S16 F2sN tox 8.9µM, pS6 MEF inh inconclusive, PMP22 txn 7.3µM
Cc1ccc(C)c(-c2nnc(NC(=O)c3ccc4c(c3)OCCO4)o2)c1	p53null 39C kill 7.9µM, S16 F2sN tox inconclusive, PMP22 txn inconclusive
COc1ccc(C2=N[C@H](c3ccc(Cl)cc3)[C@H](c3ccc(Cl)cc3)N2C(=O)N2CCNC(=O)C2)c(OC(C)C)c1	none (no result: p53null 32C tox, p53null 39C kill, S16 F2sN tox, pS6 MEF inh, PMP22 txn)
CCOc1ccc(/C=C/c2nc3ccccc3n2S(=O)(=O)c2ccc(Br)cc2)cc1	p53null 32C tox 12.6µM, p53null 39C kill 7.94µM
CC(C)(N)C(=O)N[C@H](COCc1ccccc1)C(=O)N1CCC2(CC1)CN(S(C)(=O)=O)c1ccccc12	none (no result: p53null 32C tox, p53null 39C kill, S16 F2sN tox, pS6 MEF inh, PMP22 txn)
CCOc1ccc(-c2nnc(-c3ccccc3)o2)cc1	p53null 32C tox inconclusive, p53null 39C kill 12.6µM (no result: SKOV3 invasion, S16 F2sN tox, pS6 MEF inh, PMP22 txn)
